Assay results published in PubChem BioAssay AID614 (Sanford-Burnham Center for Chemical Genomics, 2007).
Hit rate of the full screen: of about 21,000 compounds, fewer than 10 were called active.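 How the source made its calls: active means inhibition above 50% at the 20 µM single-dose screen; inactive means the rest.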 These entries were drawn from the full list.

target: Alkaline phosphatase, tissue-nonspecific isozyme (Homo sapiens) (UniProt P05186); test: human TNAP enzyme inhibitors, primary screen, biochemical, colorimetric, phosphate release readout (AID 614); conditions: purified TNAP, pNPP, malachite green phosphate absorbance; at 20 µM; hits give high values
Sequence (P05186 whole entry, looked up): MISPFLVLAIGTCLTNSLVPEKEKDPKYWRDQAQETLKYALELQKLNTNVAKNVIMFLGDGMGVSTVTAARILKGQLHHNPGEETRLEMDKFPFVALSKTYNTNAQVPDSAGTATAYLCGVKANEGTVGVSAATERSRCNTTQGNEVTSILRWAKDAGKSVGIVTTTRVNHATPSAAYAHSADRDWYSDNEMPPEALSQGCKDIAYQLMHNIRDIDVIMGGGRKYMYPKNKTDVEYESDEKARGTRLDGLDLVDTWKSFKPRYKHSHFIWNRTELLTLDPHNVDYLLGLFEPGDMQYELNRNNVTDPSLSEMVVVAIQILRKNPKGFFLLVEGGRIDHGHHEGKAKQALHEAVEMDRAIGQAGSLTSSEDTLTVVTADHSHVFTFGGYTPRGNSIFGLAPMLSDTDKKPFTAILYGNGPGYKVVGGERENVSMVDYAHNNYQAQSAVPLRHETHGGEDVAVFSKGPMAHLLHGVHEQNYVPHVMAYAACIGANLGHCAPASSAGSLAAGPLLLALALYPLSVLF

inhibition, inactive:
C=CCNc1nc(C)nc(OC)n1 -2.9%
CCc1cc(=O)oc2cc(C)cc(OC(C)C(=O)O)c12 (stereo not drawn) 8.6%
O=S(=O)(O)c1nc2ccccc2n1Cc1ccc(Cl)cc1Cl 0%
CCNC(=O)CCc1nc(-c2ccc(C(C)(C)C)cc2)no1 2%
CC1(C)Oc2ccc(C(=O)N3CCOCC3)cc2N(CC(=O)Nc2ccccc2)C1=O -16.7%
COc1cccc(C2/C(=C(/O)c3ccc(F)cc3)C(=O)C(=O)N2CCN(C)C)c1 (stereo not drawn) 0.4%
Cc1cccc(N)c1SC1CCCCC1O (stereo not drawn) 9.2%
CC(C)(C)n1nnc(CCc2nnn(C(C)(C)C)n2)n1 0.3%
CCOC(=O)CSc1nnc(NC(=O)c2cccc(S(=O)(=O)N3CCCC3)c2)s1 9.6%
C=CCNc1nnc(C)c2ccccc12 15.4%
COCCNC(=O)C(C#N)c1nc2ccccc2nc1N1CCN(Cc2ccc3c(c2)OCO3)CC1 (stereo not drawn) 8.2%
CC1COC2C(O1)N(S(C)(=O)=O)CCN2S(C)(=O)=O (stereo not drawn) 3.4%
CCn1cc(C(=O)NCc2ccc(OC)cc2OC)c(=O)c2ccc(C)nc21 9.9%
Cc1cccc(NC(=O)c2ccccc2NC(=O)C(C)(C)C)n1 0.8%
Cc1cc(C)cc(NC(=O)N2CCC(NC(=O)c3ccc(F)cc3)CC2)c1 7.3%
CSc1nsc(SC)c1NC(=O)OC1CCCCC1 0%
COCc1nc2ccccc2n1Cc1ccccc1Br 1.7%
c1nnc2c3c4c(sc3ncn12)CCC4 9.7%
Cc1cc(Cl)c(S(=O)(=O)NCc2cccnc2)cc1OCC(N)=O 5.5%
O=C(O)c1ccc(NS(=O)(=O)c2cccc3nsnc23)cc1 11.8%
Cn1c(=O)[nH]c(=O)c2c1nc(Br)n2CCCCSc1nc2ccccc2o1 1.3%
CCOC(=O)c1sc(NC(=O)CSc2nnc(-c3ccco3)o2)c(C(=O)OCC)c1C 7.3%
Cc1nc(N2CCCC2C(=O)O)c2oc3ccccc3c2n1 (stereo not drawn) 10.7%
Cc1nc(NCCN)c(C#N)c2c1COC(C)(C)C2 5.7%
O=S(=O)(NCc1ccccn1)c1ccc(F)cc1 9.6%
CCN(CC)C(=O)CSc1nnc(-c2cnccn2)n1-c1ccc(C)cc1 2.9%
Cc1ccc(S(=O)(=O)Nc2ccccc2CNc2c(C)n(C)n(-c3ccccc3)c2=O)cc1 12.4%
CCC1CCCCN1C(=O)Nc1cccc(NC(=O)N2CCCCC2CC)c1 (stereo not drawn) 6.5%
Cc1ccc2nc(-c3ccccc3)cc(C(=O)O)c2c1 2.9%
COc1ccc(Cl)cc1NC(=O)C1CC(=O)N(c2ccc(F)cc2)C1 (stereo not drawn) 4.2%
CCOC(=O)Cn1c(SC)nc2sc3c(c2c1=O)CC(C)(C)OC3 11.5%
CCOC(=O)CCc1c(C)c2ccc(OCc3nn[nH]n3)c(C)c2oc1=O -5.8%
Cc1noc(C)c1CSc1nnc2ccc3ccccc3n12 12.2%
COc1ccc(CCn2c(-c3ccco3)nc3nc4ccccc4nc32)cc1OC 1.5%
Cc1cccc2cc(CN(Cc3ccc4c(c3)OCO4)Cc3nnnn3C3CCCC3)c(=O)[nH]c12 15%
COc1cc(C(=O)N(Cc2ccc(N(C)C)cc2)C2CCS(=O)(=O)C2)cc(OC)c1OC (stereo not drawn) 8%
CCOC(=O)CC1=CC(=O)Nc2ccccc2N1 2.4%
Cc1cc(C)cc(OCc2nnc(SCC(=O)OC3CCCCC3)o2)c1 -4.5%
COC(=O)c1nc(NC(=O)c2ccc(Cl)cc2)n[nH]1 1.5%
CCC1SC2=NCCN2C1(O)c1ccc(Cl)cc1 (stereo not drawn) 3.8%
CCSc1nc(=S)n(CC)c(C)c1C(C)=O 5.7%
Cc1ccc2nc(NC3=NCN(CCc4ccccc4)CN3)nc(C)c2c1 10.4%
O=C(CN(c1ccc2c(c1)OCCO2)S(=O)(=O)c1ccccc1)Nc1ccc2c(c1)OCO2 5.3%
O=S(=O)(NCC1CCCO1)c1ccc2ccccc2c1 (stereo not drawn) 8.8%
CCn1c(SCC(=O)Nc2nc3ccc(OC)cc3s2)nnc1-c1ccoc1C 1.9%
CSCC[C@H](NC(=O)NCc1cccs1)C(=O)O -0.1%
COC(=O)c1ccc(CSc2nncn2C)cc1 11%
COc1cccc(N(CC(=O)Nc2cccc(F)c2)S(C)(=O)=O)c1 0.7%
CCOP1(=O)C=C(C(C)(C)C)OC1c1ccc(F)cc1 (stereo not drawn) -0.2%
CCN1CCN(C(=O)c2ccccc2N(C)S(=O)(=O)c2ccc(C)cc2)CC1 11.4%
Nn1c(SCC(=O)NC(=O)NC2CCCC2)nnc1-c1ccccc1F 15.5%
CCCn1c(SCC(=O)c2ccc3c(c2)OCCO3)nnc1C(C)C 11.4%
O=C(Nc1cccc2c1CCCC2)C1CCN(C(=O)NC2CCCCC2)CC1 15.2%
COc1ccc2c(c1)C(C)=CC(C)(C)N2C(=O)CNCc1ccc2c(c1)OCO2 6.2%
COc1ccc(NS(=O)(=O)c2ccc(NC(=O)C(C)(C(F)(F)F)C(F)(F)F)cc2)nn1 3.4%
Cc1ccc(C(=O)CS(C)(=O)=O)cc1 -1.2%
Clc1ccc(CSc2nnc([C@@H]3CCCN3)o2)cc1 13%
COC(=O)C1C(=O)CC(C)(O)C(C(=O)OC)C1c1ccc2c(c1)OCO2 (stereo not drawn) 9.9%
CN(C)Cc1c(C#N)c2ccccc2n1C -22.9%
C=CCn1c(CC(=O)Nc2cccc(OC)c2)nnc1SCC(=O)NC1CCCCC1 -6.2%
Cc1cc(Br)ccc1NC(=O)C1CCCO1 (stereo not drawn) 0%
Cc1ccc(C(=O)CSc2nc3ccccc3c(=O)n2N)o1 6%
CCCCC(CCC(=O)Nc1ccc(C(=O)OCC)cc1)C(=O)O (stereo not drawn) 6%
Fc1cnc(N2CCOCC2)nc1NCc1ccccc1 -0.4%
CCOC(=O)CN(C(=O)CN1CCOCC1)c1ccc(Br)cc1 -1.5%
O=C(O)COc1nsnc1N1CCOCC1 10.4%
O=C1CCC(C(=O)Nc2ccc(OC(F)F)cc2)N1 (stereo not drawn) 21.3%
Cc1cccc(Cn2c(N3CCN(c4ccccc4)CC3)nc3c2c(=O)n(C)c(=O)n3C)c1 8.8%
O=C1CC(N2CCN(C(c3ccccc3)c3ccccc3)CC2)C(=O)N1 (stereo not drawn) 7.9%
COC(=O)c1ccc(N(CC(=O)NC2CCCC2)C(=O)CNC(=O)c2ccco2)cc1 0%
Cc1ccc(C)c(NC(=O)C2CCCN2C(=O)OC(C)(C)C)c1 (stereo not drawn) -3.4%
O=C(NCc1ccc(Cl)cc1)c1cc2c(nc3sccn32)s1 12.4%
CN(C)CCCNc1c2c(c(C#N)c3nc4ccccc4n13)CCC2 0%
Cc1c(C(=O)OCc2cc(=O)n3cc(Br)ccc3n2)oc2ccccc12 -2.2%
Cc1ccc(Oc2ccc(N)cc2)cc1 15%
Cc1cc(N2CCCC2)n2nc(C)c(-c3ccccc3)c2n1 8.2%
CC(C)C1Cc2c(sc3c2c(=O)n(-c2ccccc2)c2nncn32)CO1 (stereo not drawn) 10.1%
COC(=O)c1cc(OC)c(OC)cc1NC(=O)C1CCCO1 (stereo not drawn) 6%
CC(=O)N1CCN(C(=O)Nc2cccc(C(F)(F)F)c2)CC1 -0.7%
CCCC(=O)Nc1ccc2c(c1)nc1n2CCSC1 3.5%
O=C(CSc1nnc(-c2ccoc2)o1)N1CCOCC1 -1.3%
c1cnc(NC2C3CC4CC(C3)CC2C4)nc1 (stereo not drawn) 3.8%
N#CC(C(N)=O)=C1CCC2(CC1)OCCCCO2 13.2%
Cc1ccc(S(=O)(=O)N2CCC(N3CCCCCC3)CC2)cc1 7%
COc1ccc(-c2nnc(SCC(=O)c3ccco3)n2-c2ccccc2)cc1 2.3%
O=C(c1cccc(S(=O)(=O)N2CCOCC2)c1)N1CCOCC1 6.8%
CCc1ccc(N2CC(C(=O)NC3=NCCS3)CC2=O)cc1 (stereo not drawn) -4.1%
COC(=O)[C@H](Cc1ccccc1)NC(=O)N1CC(C)OC(C)C1 (stereo partly drawn) 6.7%
CC(C)OCCCNc1nc2c(c(=O)n(Cc3ccccc3F)c(=O)n2C)n1C 11.4%
N#Cc1c2c(c(-c3ccccc3)[nH]c1=O)CCCC2 9.6%
Cc1ccc(C(C(=O)NC2CCCC2)N(Cc2ccco2)C(=O)CCC(=O)Nc2ccccn2)cc1 (stereo not drawn) 7.3%
COc1c(O)cccc1-c1nnn(CCC(=O)OCC(=O)c2ccccc2)n1 2.2%
O=C(O)c1cscn1 4.2%
O=C(CSc1nnc(-c2ccccn2)n1-c1ccccc1)Nc1ccc2c(c1)OCO2 3.6%
COc1ccc(C(=O)Nc2ccc(S(=O)(=O)Nc3onc(C)c3C)cc2)cc1OC 0.4%
CCOC(=O)C1=C(C)NC(=O)N(C(C)=O)C1c1ccc(Cl)cc1 (stereo not drawn) 10%
O=C(NCCSc1ccccc1)c1ccco1 13.2%
CCc1nc2ccccc2n(CCOCCOCCn2c(=O)c(CC)nc3ccccc32)c1=O 8.8%
COc1cccc(N(CC(=O)Nc2cccc(N(C)S(C)(=O)=O)c2)S(C)(=O)=O)c1 0%
CS(=O)(=O)N1CCN(C(=O)c2cc3ccccc3oc2=O)CC1 11.1%
COc1ccc(CNC(=O)c2c(C)cc(=O)oc2C)cc1OC 11.6%
COc1ccc(-n2c(SCC(=O)OC(C)C)nnc2-c2ccccn2)cc1 7.8%
CCN(CC)S(=O)(=O)c1cccc(C(=O)Nc2ccccc2)c1 3.8%
Cc1cc(C)nc(SCc2nnc(SCC(=O)OC3CCCCC3)o2)n1 2.9%
CNC(=O)c1nnn(-c2ccccc2)c1C(=O)NC 6.4%
COC(=O)c1ccc(NC(=O)CSc2nnc(CNc3ccc(OC)cc3)n2C)cc1 -7.8%
CCc1nc2oc3ccccc3c(=O)c2c(=O)n1Cc1ccc(OC)cc1 6.6%
CCOC(=O)c1cc2cc(C)ccc2[nH]1 -8.6%
